Reference: the supplement of paper PMC6555819

Legend:
Assay in all cases: PBM binding z-score (relative to random genomic background probes); higher = stronger binding; sequences stand for … in GC…GCGATTGACAGCGTAGAATGAAGG
[1] = system: FXR:RXRa (NR concentration 270 nM, RXRa partner concentration 90 nM)
Summary of the method: (§1)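 Custom Agilent 4×180K protein-binding microarrays carried double-stranded probes, each with a 34-nt variable region. These regions held direct-repeat seeds, single-nucleotide variants, half-site ablations and random human genomic background sequences. Ligand-free nuclear receptor dimers were incubated on the arrays for 1 h, antibodies against each partner (one per run) detected binding, and scanned fluorescence was regression-normalized. Binding z-scores take the random background probes as reference.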

[2] = system: LXRa:RXRa (NR concentration 270 nM, RXRa partner concentration 90 nM)
Summary of the method: as §1

[3] = system: LXRa homodimer (NR concentration 270 nM)
Summary of the method: as §1

[4] = system: LXRb:RXRa (NR concentration 270 nM, RXRa partner concentration 90 nM)
Summary of the method: as §1

[5] = system: LXRb homodimer (NR concentration 270 nM)
Summary of the method: as §1

[6] = system: PPARa:RXRa (NR concentration 270 nM, RXRa partner concentration 90 nM)
Summary of the method: as §1

[7] = system: PPARg:RXRa (NR concentration 180 nM, RXRa partner concentration 90 nM)
Summary of the method: as §1

[8] = system: PPARg:RXRa 270nM:90nM, anti-RXR (NR concentration 270 nM, RXRa partner concentration 90 nM)
Summary of the method: as §1

[9] = system: PPARg:RXRa 30nM:10nM, anti-RXR (NR concentration 30 nM, RXRa partner concentration 10 nM)
Summary of the method: as §1

[10] = system: PPARg:RXRa 90nM:30nM, anti-RXR (NR concentration 90 nM, RXRa partner concentration 30 nM)
Summary of the method: as §1

[11] = system: PPARg:RXRa DBDmut IVT, anti-RXR (DBD mutation: RXRa K156A/R161A, NR concentration 270 nM, RXRa partner concentration 90 nM)
Summary of the method: as §1

[12] = system: PPARg:RXRa IVT, anti-PPARg (NR concentration 270 nM, RXRa partner concentration 90 nM)
Summary of the method: as §1

[13] = system: PPARg DBDmut:RXRa IVT, anti-PPARg (DBD mutation: PPARg1 K132A/R137A, NR concentration 270 nM, RXRa partner concentration 90 nM)
Summary of the method: as §1

[14] = system: PPARg DBDmut IVT, anti-PPARg (DBD mutation: PPARg1 K132A/R137A, NR concentration 270 nM)
Summary of the method: as §1

[15] = system: PPARg homodimer (NR concentration 180 nM)
Summary of the method: as §1

[16] = system: PXR:RXRa (NR concentration 270 nM, RXRa partner concentration 90 nM)
Summary of the method: as §1

[17] = system: PXR homodimer (NR concentration 270 nM)
Summary of the method: as §1

[18] = system: RARa:RXR (NR concentration 270 nM, RXRa partner concentration 90 nM)
Summary of the method: as §1

[19] = system: RARa homodimer (NR concentration 270 nM)
Summary of the method: as §1

[20] = system: RARb:RXRa (NR concentration 270 nM, RXRa partner concentration 90 nM)
Summary of the method: as §1

Sequence | PBM binding z-score [1] | PBM binding z-score [2] | PBM binding z-score [3] | PBM binding z-score [4] | PBM binding z-score [5] | PBM binding z-score [6] | PBM binding z-score [7] | PBM binding z-score [8] | PBM binding z-score [9] | PBM binding z-score [10] | PBM binding z-score [11] | PBM binding z-score [12] | PBM binding z-score [13] | PBM binding z-score [14] | PBM binding z-score [15] | PBM binding z-score [16] | PBM binding z-score [17] | PBM binding z-score [18] | PBM binding z-score [19] | PBM binding z-score [20]
TTACCAAGGTGAAAGGTCGTTCATGCACGCCTTG | 3.83 | 3.72 | 0.593 | 3.18 | -0.344 | 5.32 | 8.83 | 8.22 | 8.68 | 8.9 | 2.97 | 5.04 | 0.222 | 0.115 | 1.16 | 3.93 | 0.838 | 5.63 | 0.139 | 3.06
TCGGGTAGGTTACCAATGGGGCATTCAGCTTTCT | 0.661 | 1.91 | 0.192 | 1.61 | 0.113 | 1.22 | 0.0871 | 1.31 | 1.96 | 1.63 | 1.78 | 1.82 | 0.338 | -0.222 | 0.725 | 0.647 | -0.198 | 0.735 | 0.0772 | 1.41
GGAACGAGGGCAAGTTGTTAGCAGAGTTTGATGG | 0.972 | 0.498 | -0.221 | 0.541 | -0.646 | 1.84 | 0.863 | 1.04 | -0.161 | 0.479 | 3.77 | 2.94 | -0.421 | -0.269 | 0.194 | 0.979 | 0.561 | 0.459 | -0.28 | 2.78
CCTAATGGGCCACGAAAGGTCATTGATTCAGTGA | 3.91 | 5.44 | 4.82 | 4.5 | 0.556 | 4.42 | 3.05 | 4.1 | 1.8 | 3.4 | 3.95 | 4.1 | 0.487 | 0.297 | 2.38 | 5.44 | 1.32 | 5.08 | 0.945 | 4.16
CCGAGTAGGTTATGAGGCATTCAGGCAACGGTGA | -0.0177 | 0.0841 | -0.0523 | -0.158 | -0.156 | 1.02 | 1.3 | 2.22 | 0.331 | 1.44 | 2.79 | 2.1 | -0.794 | -0.318 | 0.571 | -0.101 | -0.42 | 0.567 | -0.00223 | 0.501
TCTATTAGTTAATTAGGGCAACCGAAACAGCGGA | 0.524 | 0.526 | 0.315 | 0.637 | 0.558 | 2.73 | 2.2 | 2.94 | 3.88 | 3.37 | 4.63 | 5.38 | 1.64 | 1.52 | 0.99 | 0.546 | 0.152 | 0.998 | 1.68 | 1.04
CCAGACAGGTGAGAAGGGAACTCAGCCTCGATTA | -0.0941 | -0.0473 | 0.111 | -0.208 | -0.526 | -0.0624 | 0.318 | 0.174 | -0.465 | -0.306 | 0.589 | 0.343 | -0.35 | -0.943 | 0.62 | -0.225 | 0.169 | -0.0265 | 0.727 | 0.228
ATCTCTAGGTAAGACTCAGTTCAGTGACGAACGC | 0.592 | 0.636 | 0.724 | 0.467 | 0.883 | 0.279 | 0.47 | 0.379 | 0.0999 | 0.176 | 2.2 | 1.36 | 0.803 | 0.863 | 0.854 | 1.11 | 2.01 | 0.642 | 1.18 | 0.528
CAAACTAGGTCAAGAGGTCAAATTCCGCTTCCCG | 7.41 | 6.59 | 7.45 | 6.01 | 2.95 | 6.83 | 9.67 | 8.42 | 7.02 | 8.9 | 7.98 | 8.45 | 2.67 | 2.22 | 6.39 | 6.47 | 2.4 | 7.61 | 2.96 | 5.63
CAAACTAGGTCAAGAGGTTAAAGTCCGCTTCCCG | 5.05 | 4.32 | 2.01 | 3.13 | 0.567 | 5.3 | 8.91 | 7.27 | 5.14 | 7.16 | 8.33 | 8.39 | 1.58 | 0.849 | 2.66 | 3.48 | 0.622 | 4.85 | 1.25 | 4.47
TAGCCTATGTCAGATCGGGCCAGTATACGCTATA | -0.25 | -0.56 | -0.38 | -0.651 | -0.818 | -0.546 | 0.0766 | -0.557 | -0.477 | -0.278 | -0.342 | -0.424 | -0.269 | -0.692 | -1.19 | -0.323 | -0.853 | 0.184 | -0.755 | 0.0129
